{
  "source": "PubChem BioAssay (EPA / NIEHS)",
  "note": "Inconclusive results are not listed. Calls of active or inactive are those of the source. The calls were made as follows, unless noted: active = hit-call score of the fitted dose curve at least 0.9, where 1 is the maximum; inconclusive = response in the unintended direction; inactive = score below 0.9.",
  "data": [
    {"system": "not listed separately", "assay": "CCTE_Shafer_MEA_dev_firing_rate_mean: CCTE's Neural Network Formation Assay for Mean Firing Rate, Shafer Lab (AID 2284031; active = hit-call score of the fitted dose curve at least 0.9, where 1 is the maximum; inactive = score below 0.9;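 as to AC50: curve fitted for loss of firing so AC50 reflects decreased mean firing rate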)", "outline": "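Extracellular spike frequency, AUC over DIV 5–12 recordings, in rat cortical neuron MEA cultures dosed from plating; loss direction vs DMSO.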", "values": [
      {"smiles": "OC(Cc1ccccc1Cl)(Cn1[nH]cnc1=S)C1(Cl)CC1", "note": "(stereo not drawn)", "AC50": "20.8 µM (active)"},
      {"smiles": "C=CC(F)(C(F)(F)F)C(F)(F)C(F)(F)F", "note": "(stereo not drawn)", "outcome": "inactive"},
      {"smiles": "FC(F)OCC(F)(F)C(F)(F)F", "outcome": "inactive"},
      {"smiles": "C=CCOC(F)(C(F)(F)F)C(F)(F)F", "outcome": "inactive"},
      {"smiles": "O=S(=O)(F)C(F)(F)C(F)(F)C(F)(F)C(F)(F)F", "outcome": "inactive"},
      {"smiles": "NC(=O)c1ccc(N)nc1", "AC50": "9.03 µM (active)"},
      {"smiles": "CC(F)(F)CC(F)(F)F", "outcome": "inactive"},
      {"smiles": "CNC(=O)CSP(=O)(OC)OC", "outcome": "inactive"},
      {"smiles": "CC(=O)C(F)(F)C(F)(F)F", "outcome": "inactive"},
      {"smiles": "CCOCn1c(-c2ccc(Cl)cc2)c(C#N)c(Br)c1C(F)(F)F", "AC50": "3.01 µM (active)"}
    ]},
    {"system": "not listed separately", "assay": "CCTE_Deisenroth_AIME_384WELL_CTox_Active: Cytotoxicity Assessment (CTOX) in CCTE's 384-well Estrogen Receptor Transactivation Assay with AIME metabolic competence (metabolism positive), Deisenroth Lab (AID 2284037);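 also: chemicals first conditioned 2 h by alginate-bound induced rat liver S9 before cells; activity means signal loss indicating cell death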", "outline": "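VM7Luc4E2 breast cells received medium pre-incubated 2 h with chemical over alginate microspheres holding induced male Sprague Dawley rat liver S9; viability read 24 h later by protease-substrate fluorescence. Loss of signal, bidirectional fit, 0.002–200 uM.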", "values": [
      {"smiles": "CCC[CH2][Sn]([Cl])([Cl])[CH2]CCC", "AC50": "13.6 µM (active)"},
      {"smiles": "O=S1(=O)OC(c2cc(Br)c(O)c(Br)c2)(c2cc(Br)c(O)c(Br)c2)c2ccccc21", "AC50": "160 µM (active)"},
      {"smiles": "COc1ccc(N)cc1", "outcome": "inactive"},
      {"smiles": "CC(C)O.CC(C)O.OCCN(CCO)CCO.OCCN(CCO)CCO.[Ti]", "outcome": "inactive"},
      {"smiles": "O=c1[nH]c(=O)n(Cl)c(=O)n1Cl", "outcome": "inactive"},
      {"smiles": "Nc1ncn[nH]1", "outcome": "inactive"},
      {"smiles": "Cc1cc(Cl)ccc1OCCCC(=O)O", "outcome": "inactive"},
      {"smiles": "N#CS", "outcome": "inactive"},
      {"smiles": "O=C(CBr)c1ccc(O)cc1", "outcome": "inactive"}
    ]},
    {"system": "not listed separately", "assay": "CCTE_Deisenroth_AIME_384WELL_CTox_Inactive: Cytotoxicity Assessment (CTOX) in CCTE's 384-well Estrogen Receptor Transactivation Assay without AIME metabolic competence (metabolism negative), Deisenroth Lab (AID 2284039);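 also: cell viability via live-cell protease substrate cleaved to fluorescent probe; cells exposed 24 h to medium preincubated 2 h with alginate-water beads without S9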", "outline": "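VM7Luc4E2 cells, metabolism-negative arm: test chemicals (0.002–200 uM, 10 points) pre-incubated 2 h with alginate-water microspheres, then medium transferred to cells for 24 h. Viability read as protease-substrate cleavage to fluorescent probe; loss-of-signal, bidirectional fitting.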", "values": [
      {"smiles": "CCC[CH2][Sn]([Cl])([Cl])[CH2]CCC", "AC50": "9.65 µM (active)"},
      {"smiles": "O=S1(=O)OC(c2cc(Br)c(O)c(Br)c2)(c2cc(Br)c(O)c(Br)c2)c2ccccc21", "outcome": "inactive"},
      {"smiles": "CC(C)O.CC(C)O.OCCN(CCO)CCO.OCCN(CCO)CCO.[Ti]", "outcome": "inactive"},
      {"smiles": "COc1ccccc1N", "outcome": "inactive"},
      {"smiles": "Cc1cc(Cl)ccc1OCCCC(=O)O", "outcome": "inactive"},
      {"smiles": "Clc1cccc(Cl)c1", "outcome": "inactive"},
      {"smiles": "N#CS", "outcome": "inactive"}
    ]},
    {"biological_target": "Estrogen receptor (Homo sapiens) (UniProt P03372)", "sequence (P03372 whole entry, looked up)": "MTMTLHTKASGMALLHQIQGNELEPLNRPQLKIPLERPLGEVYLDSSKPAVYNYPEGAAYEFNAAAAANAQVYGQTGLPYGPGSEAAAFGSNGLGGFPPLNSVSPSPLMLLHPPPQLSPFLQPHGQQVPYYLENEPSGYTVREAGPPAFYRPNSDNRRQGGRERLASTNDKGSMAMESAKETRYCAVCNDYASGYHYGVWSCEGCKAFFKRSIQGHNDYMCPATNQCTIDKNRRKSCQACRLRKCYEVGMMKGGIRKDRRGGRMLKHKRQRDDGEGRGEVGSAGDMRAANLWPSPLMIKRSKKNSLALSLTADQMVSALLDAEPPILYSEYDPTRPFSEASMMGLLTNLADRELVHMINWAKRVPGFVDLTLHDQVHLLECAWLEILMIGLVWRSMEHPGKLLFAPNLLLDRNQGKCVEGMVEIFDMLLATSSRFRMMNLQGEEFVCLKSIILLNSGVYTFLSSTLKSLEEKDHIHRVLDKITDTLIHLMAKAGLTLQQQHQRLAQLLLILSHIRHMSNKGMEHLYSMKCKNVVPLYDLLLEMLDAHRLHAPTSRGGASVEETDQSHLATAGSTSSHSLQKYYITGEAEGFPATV", "assay": "CCTE_Deisenroth_AIME_384WELL_LUC_Shift: CCTE's 384-well Estrogen Receptor Transactivation Assay with AIME metabolic competence data shift (ERTA luciferase; difference in metabolism positive and negative), Deisenroth Lab (AID 2284041; active = hit-call score of the fitted dose curve at least 0.9, where 1 is the maximum; inactive = score below 0.9;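 also: shift is response with S9 minus without S9 so positive means metabolism raised ER signal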)", "outline": "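Here, parent compounds undergo 2 h phase I metabolism by PB/BNF-induced rat S9 before 24 h transactivation in VM7Luc4E2 cells; the curve models S9-positive minus S9-negative response over a 10-point series.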", "values": [
      {"smiles": "CCC[CH2][Sn]([Cl])([Cl])[CH2]CCC", "outcome": "inactive"},
      {"smiles": "O=S1(=O)OC(c2cc(Br)c(O)c(Br)c2)(c2cc(Br)c(O)c(Br)c2)c2ccccc21", "outcome": "inactive"},
      {"smiles": "CC(=Cc1ccccc1)[N+](=O)[O-]", "outcome": "inactive"}
    ]},
    {"system": "not listed separately", "assay": "CCTE_Shafer_MEA_dev_burst_rate: CCTE's Neural Network Formation Assay for Burst Rate, Shafer Lab (AID 2284042; active = hit-call score of the fitted dose curve at least 0.9, where 1 is the maximum; inactive = score below 0.9;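 as to AC50: potency for loss of burst rate below DMSO control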)", "outline": "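Primary rat cortical neurons on PEI-coated 48-well MEA plates (laminin added with cells at plating) (16 electrodes/well), exposed from plating to day 12, dosing renewed at DIV 5 and 9. Burst rate averaged over active electrodes, recorded DIV 5, 7, 9, 12, summarized as AUC; loss versus DMSO.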", "values": [
      {"smiles": "OC(Cc1ccccc1Cl)(Cn1[nH]cnc1=S)C1(Cl)CC1", "note": "(stereo not drawn)", "AC50": "29.4 µM (active)"},
      {"smiles": "C=CC(F)(C(F)(F)F)C(F)(F)C(F)(F)F", "note": "(stereo not drawn)", "outcome": "inactive"},
      {"smiles": "FC(F)OCC(F)(F)C(F)(F)F", "outcome": "inactive"},
      {"smiles": "C=CCOC(F)(C(F)(F)F)C(F)(F)F", "outcome": "inactive"},
      {"smiles": "O=S(=O)(F)C(F)(F)C(F)(F)C(F)(F)C(F)(F)F", "outcome": "inactive"},
      {"smiles": "NC(=O)c1ccc(N)nc1", "AC50": "8.62 µM (active)"},
      {"smiles": "CC(F)(F)CC(F)(F)F", "outcome": "inactive"},
      {"smiles": "CNC(=O)CSP(=O)(OC)OC", "outcome": "inactive"},
      {"smiles": "CC(=O)C(F)(F)C(F)(F)F", "outcome": "inactive"},
      {"smiles": "CCOCn1c(-c2ccc(Cl)cc2)c(C#N)c(Br)c1C(F)(F)F", "AC50": "4.86 µM (active)"}
    ]},
    {"system": "not listed separately", "assay": "CCTE_Shafer_MEA_dev_bursting_electrodes_number: CCTE's Neural Network Formation Assay for Number of Bursting Electrodes, Shafer Lab (AID 2284043);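 as to AC50: potency is for loss of bursting electrodes relative to DMSO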", "outline": "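Counted: electrodes with burst rate ≥1 per 2 min in each well. Cells: primary rat cortex, 1.5 x 10^5/well, on 16-electrode MEA wells. Exposure: DIV 0–12, compound renewed DIV 5 and 9. Recording days 5, 7, 9, 12; AUC vs DMSO baseline.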", "values": [
      {"smiles": "OC(Cc1ccccc1Cl)(Cn1[nH]cnc1=S)C1(Cl)CC1", "note": "(stereo not drawn)", "AC50": "29.9 µM (active)"},
      {"smiles": "C=CC(F)(C(F)(F)F)C(F)(F)C(F)(F)F", "note": "(stereo not drawn)", "outcome": "inactive"},
      {"smiles": "FC(F)OCC(F)(F)C(F)(F)F", "outcome": "inactive"},
      {"smiles": "C=CCOC(F)(C(F)(F)F)C(F)(F)F", "outcome": "inactive"},
      {"smiles": "O=S(=O)(F)C(F)(F)C(F)(F)C(F)(F)C(F)(F)F", "outcome": "inactive"},
      {"smiles": "NC(=O)c1ccc(N)nc1", "AC50": "5.44 µM (active)"},
      {"smiles": "CNC(=O)CSP(=O)(OC)OC", "outcome": "inactive"},
      {"smiles": "CC(=O)C(F)(F)C(F)(F)F", "outcome": "inactive"},
      {"smiles": "CCOCn1c(-c2ccc(Cl)cc2)c(C#N)c(Br)c1C(F)(F)F", "AC50": "4.44 µM (active)"}
    ]}
  ]
}
